Experimental data taken from PubChem BioAssay (NCATS).
Records with an inconclusive call do not appear. Activity calls are given as the source filed them. Unless noted, calls follow the shape of the dose curve; as a rule, active = well fitted curve in either direction with a large enough effect (not every such curve was filed as active); inconclusive = small, poorly fitted or top-dose-only effect, or another doubt; inactive = flat fitted curve, though single readings scatter.

Legend:
[1] = biological target: Lysosomal acid glucosylceramidase (Homo sapiens) (UniProt P04062); experiment: Glucocerebrosidase-p2 (AID 348; in the data active = potency below about 10 µM; also: potency is read from the fitted curve at half-maximal effect); conditions: purified GBA, blue fluorogenic substrate, 40 min
Lysosomal acid glucosylceramidase (Homo sapiens), sequence (P04062 whole entry, looked up): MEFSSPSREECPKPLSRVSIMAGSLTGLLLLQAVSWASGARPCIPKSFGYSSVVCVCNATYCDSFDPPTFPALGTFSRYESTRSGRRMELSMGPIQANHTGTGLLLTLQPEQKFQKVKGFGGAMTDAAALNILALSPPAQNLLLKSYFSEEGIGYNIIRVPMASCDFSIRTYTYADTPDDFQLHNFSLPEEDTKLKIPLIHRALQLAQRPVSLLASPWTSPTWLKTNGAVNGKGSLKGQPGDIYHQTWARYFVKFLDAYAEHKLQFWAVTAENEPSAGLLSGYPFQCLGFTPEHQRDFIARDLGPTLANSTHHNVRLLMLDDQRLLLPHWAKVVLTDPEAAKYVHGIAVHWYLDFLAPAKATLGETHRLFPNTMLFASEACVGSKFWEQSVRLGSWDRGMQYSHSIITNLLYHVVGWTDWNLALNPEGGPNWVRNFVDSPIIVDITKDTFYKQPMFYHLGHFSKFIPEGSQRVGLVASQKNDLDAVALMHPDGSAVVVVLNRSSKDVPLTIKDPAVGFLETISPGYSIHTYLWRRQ
Outline: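 Compounds titrated from 0.6 nM upwards against 0.2 nM enzyme in pH 5.9 citric acid/KH2PO4, taurocholate, tween-20; blue fluorogenic substrate 80 uM, 40 min room temperature, stopped and read Ex 365/Em 440 for AC50.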

[2] = AP1 Signaling Pathway (AID 357); conditions: ME-180 AP-1-bla reporter, EGF-induced, beta-lactamase ratio, 5 h; at 7.69 µM (top of the series) unless noted;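 also: ME-180 reporter cells stimulated with EGF at its EC50 level; % is scaled to controls: 0 for no effect and ±100 for the full control effect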
Outline: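 First, ME-180 AP-1-bla cells were cultured overnight at 37 °C in low-serum Opti-MEM. Next, titrated compounds with EC50 EGF were incubated 5 hours. Finally, CCF4 was added for 2.5 hours and the 460/530 nm ratio recorded.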

[3] = biological target: Cytochrome P450 1A2 (Homo sapiens) (UniProt P05177); experiment: p450-cyp1a2 (AID 410; calls by dose curve; also: potency is read from the fitted curve at half-maximal effect;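 as to activity change, negative = inhibition: -100% = full effect of reference inhibitor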); conditions: recombinant CYP1A2, luciferin-ME demethylation, luminescence; series mostly up to 11.4 µM
Cytochrome P450 1A2 (Homo sapiens), sequence (P05177 whole entry, looked up): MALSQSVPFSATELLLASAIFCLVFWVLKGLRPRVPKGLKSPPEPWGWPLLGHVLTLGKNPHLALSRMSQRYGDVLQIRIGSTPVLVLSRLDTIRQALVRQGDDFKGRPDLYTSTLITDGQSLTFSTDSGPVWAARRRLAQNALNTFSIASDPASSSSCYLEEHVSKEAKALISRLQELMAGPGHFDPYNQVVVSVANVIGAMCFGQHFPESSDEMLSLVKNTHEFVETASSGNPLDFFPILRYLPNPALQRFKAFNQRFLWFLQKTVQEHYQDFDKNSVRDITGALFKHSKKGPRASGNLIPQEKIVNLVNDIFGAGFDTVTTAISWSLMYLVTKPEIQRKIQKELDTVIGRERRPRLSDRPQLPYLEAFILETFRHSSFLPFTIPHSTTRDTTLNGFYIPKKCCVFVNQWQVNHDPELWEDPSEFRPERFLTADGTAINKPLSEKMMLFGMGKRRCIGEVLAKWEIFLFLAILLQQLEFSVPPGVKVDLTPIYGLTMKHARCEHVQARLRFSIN
Outline: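 Luminescent readout of luciferin formed from Luciferin-ME by human CYP1A2; data normalized against complete inhibition by 57 uM furafylline. Enzyme 20nM, substrate 100uM at Km, 100mM KPO4 buffer, 60 min reaction at room temperature.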

[4] = Stat Signaling Pathway (AID 446); conditions: ME-180 SIE beta-lactamase reporter, IL-6 stimulated, 5 h; at 7.69 µM (top of the series) unless noted;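 also: ME-180 cervical cancer cells given 40 pM IL-6 alongside compound; SIE-controlled beta-lactamase reporter measured as 460/530 nm FRET emission ratio; % is scaled to controls: 0 for no effect and ±100 for the full control effect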
Outline: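 ME-180 cells carrying a SIE-driven beta-lactamase reporter are stimulated with 40 pM IL-6 for 5 h at 37C in the presence of compound. The 460/530 nm FRET substrate ratio is read after 2.5 h at RT. Data are normalised to 300 pM IL-6 and to 125 nM JAK inhibitor controls.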

[5] = biological target: Glucocorticoid receptor (Homo sapiens) (UniProt P04150); experiment: GR-GFP Redistribution (AID 450;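 active = compounds whose dose series gives a full or clear partial fitted curve of increased nuclear translocation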; also: potency is read from the fitted curve at half-maximal effect); conditions: U2OS GR-GFP nuclear translocation, laser cytometry, 2 h
Glucocorticoid receptor (Homo sapiens), sequence (P04150 whole entry, looked up, the tested form may be a part): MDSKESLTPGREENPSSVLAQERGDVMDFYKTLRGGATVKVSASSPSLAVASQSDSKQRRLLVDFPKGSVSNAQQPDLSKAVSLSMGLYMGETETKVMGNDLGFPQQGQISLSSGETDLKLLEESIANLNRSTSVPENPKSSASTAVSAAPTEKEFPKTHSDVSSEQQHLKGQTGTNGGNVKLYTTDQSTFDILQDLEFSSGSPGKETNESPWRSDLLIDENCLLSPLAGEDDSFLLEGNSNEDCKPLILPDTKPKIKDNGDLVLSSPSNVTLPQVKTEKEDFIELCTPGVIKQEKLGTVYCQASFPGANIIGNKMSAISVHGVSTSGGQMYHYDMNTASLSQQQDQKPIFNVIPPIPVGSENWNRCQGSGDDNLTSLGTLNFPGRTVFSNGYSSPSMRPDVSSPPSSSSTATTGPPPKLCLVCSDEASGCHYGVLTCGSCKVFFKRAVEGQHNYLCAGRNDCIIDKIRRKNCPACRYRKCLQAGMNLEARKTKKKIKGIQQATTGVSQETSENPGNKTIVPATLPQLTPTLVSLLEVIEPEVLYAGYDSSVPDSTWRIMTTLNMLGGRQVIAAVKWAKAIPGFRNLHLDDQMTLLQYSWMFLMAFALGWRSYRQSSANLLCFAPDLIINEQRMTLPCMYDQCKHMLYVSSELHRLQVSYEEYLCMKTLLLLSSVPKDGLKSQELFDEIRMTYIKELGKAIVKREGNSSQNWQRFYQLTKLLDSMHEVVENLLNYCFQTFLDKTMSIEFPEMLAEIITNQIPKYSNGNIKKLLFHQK

[6] = biological target: Mitogen-activated protein kinase 10 (Mus musculus) (UniProt Q61831); experiment: JNK3 AlphaScreen Assay (AID 530); conditions: JNK3 lysate, c-Jun phosphorylation; series mostly up to 57.1 µM;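 also: kinase came from lysate of stimulated human HepG2 cells; signal reports phosphorylation of biotinylated GST-cJun 1-79 at Ser73 with 10 µM ATP; % is scaled to controls: 0 for no effect and ±100 for the full control effect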
Outline: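 Inhibitors reduce antibody binding to phosphorylated biotin-cJun, lowering AlphaScreen luminescence. Lysates from HepG2 cells pre-activated by IL-1beta plus TNF-alpha supplied JNK3; compounds were titrated.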

[7] = biological target: 3',5'-cyclic-AMP phosphodiesterase 4B (Homo sapiens) (UniProt Q07343); experiment: qHTS Assay for Inhibitors of PDE-IV (AID 607; active = well fitted activation curve with a large enough effect in the main read-out, with a control signal flat, not every such curve was filed as active; also: % of control where 0% means no effect); conditions: HEK293 ACTOne CNG channel cells, membrane potential fluorescence; series mostly up to 22.9 µM
3',5'-cyclic-AMP phosphodiesterase 4B (Homo sapiens), sequence (Q07343 whole entry, looked up): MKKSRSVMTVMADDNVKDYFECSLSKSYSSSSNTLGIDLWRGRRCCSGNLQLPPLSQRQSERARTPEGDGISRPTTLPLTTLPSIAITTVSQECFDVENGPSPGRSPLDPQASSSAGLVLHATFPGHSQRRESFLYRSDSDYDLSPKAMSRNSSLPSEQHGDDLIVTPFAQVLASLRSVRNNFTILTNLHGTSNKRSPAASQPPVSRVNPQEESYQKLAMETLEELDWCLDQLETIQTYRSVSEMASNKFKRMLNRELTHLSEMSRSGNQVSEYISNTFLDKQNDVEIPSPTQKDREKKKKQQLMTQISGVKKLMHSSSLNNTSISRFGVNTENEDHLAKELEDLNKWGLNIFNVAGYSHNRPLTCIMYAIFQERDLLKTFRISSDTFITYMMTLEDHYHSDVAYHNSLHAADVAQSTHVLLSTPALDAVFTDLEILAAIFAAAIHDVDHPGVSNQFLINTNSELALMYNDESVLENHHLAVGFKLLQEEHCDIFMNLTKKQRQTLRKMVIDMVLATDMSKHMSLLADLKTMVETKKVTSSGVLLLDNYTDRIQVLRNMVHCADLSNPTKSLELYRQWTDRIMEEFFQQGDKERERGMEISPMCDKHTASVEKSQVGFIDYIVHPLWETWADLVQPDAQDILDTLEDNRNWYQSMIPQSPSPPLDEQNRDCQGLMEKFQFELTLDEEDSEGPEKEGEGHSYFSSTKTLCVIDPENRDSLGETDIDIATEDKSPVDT
Outline: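 HEK293 ACTOne cells with CNG channel (1000/well), endogenous PDE4; membrane potential dye, compounds up to 22.9 uM final. Fluorescence Ex 535/Em 590; RO 20-1724 (100 uM final) as reference.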

[8] = NFAT Signaling Pathway (AID 444); conditions: Jurkat NFAT-bla M1, carbachol, beta-lactamase ratio, 5 h; at 7.69 µM (top of the series) unless noted;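 also: carbachol stimulus at about its EC50 of 1 µM final; % is scaled to controls: 0 for no effect and ±100 for the full control effect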
Outline: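 Jurkat cells carrying an NFAT-driven β-lactamase reporter and co-transfected muscarinic M1 receptor were treated with compound plus carbachol (1 uM final, an EC50 level) for 5 h at 37 °C. CCF4 loading followed for 1 h at RT; 460/530 nm ratio gave %activity.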

[9] = qHTS Assay for Identification of Small Molecule Agonists for Hypoxia Response Element Signaling Pathway (AID 914; active = well fitted activation curve with a large enough effect in the signal ratio, with a control signal flat, not every such curve was filed as active; the % refers to the signal ratio; also: % of control where 0% means no effect); conditions: ME-180 (cervical carcinoma) HRE-bla reporter, beta-lactamase ratio, CoCl2, 17 h; hits give high values
Outline: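 HRE-bla ME-180 cells with beta-lactamase reporter under hypoxia response element, compounds with EC50 CoCl2 for 17 hours at 37 C. CCF4 substrate, 460nm/530nm emission ratio gave %Activity; AC50 from titration series.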

[10] = biological target: Glucocorticoid receptor (Homo sapiens) (UniProt P04150); experiment: GR-EFC Redistribution (AID 451; calls by dose curve; also: potency is read from the fitted curve at half-maximal effect); conditions: CHO-K1 GR-EFC translocation, beta-gal luminescence, 2 h
Outline: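 CHO-K1 cells stably expressing nuclear-localized β-gal enzyme acceptor and GR fused C-terminally to the enzyme donor fragment; ligand-driven nuclear translocation restores β-gal by complementation. Compounds titrated up to 46 uM final, 2 h at 37 °C; luminescence read.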

[11] = biological target: Cytochrome P450 2D6 (Homo sapiens) (UniProt P10635); experiment: qHTS Assay for Inhibitors and Substrates of Cytochrome P450 2D6 (AID 891; active = well fitted curve in the direction sought with a large enough effect; an effect the other way counts as inactive or inconclusive; also: nearly all actives have a fitted effect of over 60% in size; also: potency is read from the fitted curve at half-maximal effect); conditions: recombinant CYP2D6, luciferin-ME EGE luminescence; series mostly up to 11.4 µM
Cytochrome P450 2D6 (Homo sapiens), sequence (P10635 whole entry, looked up): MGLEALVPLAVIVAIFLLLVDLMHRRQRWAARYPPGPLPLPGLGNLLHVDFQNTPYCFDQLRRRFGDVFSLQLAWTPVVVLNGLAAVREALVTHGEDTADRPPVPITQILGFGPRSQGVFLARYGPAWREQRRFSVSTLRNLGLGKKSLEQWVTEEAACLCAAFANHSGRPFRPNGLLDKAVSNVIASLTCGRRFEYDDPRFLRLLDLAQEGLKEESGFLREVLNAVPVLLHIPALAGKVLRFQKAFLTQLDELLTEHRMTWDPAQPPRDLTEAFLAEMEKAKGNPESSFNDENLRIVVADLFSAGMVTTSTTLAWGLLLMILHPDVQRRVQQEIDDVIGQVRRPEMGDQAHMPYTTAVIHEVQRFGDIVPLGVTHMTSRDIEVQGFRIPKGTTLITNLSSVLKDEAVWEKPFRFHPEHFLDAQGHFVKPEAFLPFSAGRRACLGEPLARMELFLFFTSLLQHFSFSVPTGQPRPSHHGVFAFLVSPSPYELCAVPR
Outline: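 Human CYP2D6 (5 nM) with 30 uM Luciferin-ME EGE (at Km) in 100 mM KPO4, compound preincubated 10 min, then NADPH regeneration system for 60 min at room temperature. Luciferin read by luminescence; normalized to 1.43 uM quinidine.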

[12] = biological target: Cytochrome P450 2C9 (Homo sapiens) (UniProt P11712); experiment: qHTS Assay for Inhibitors and Substrates of Cytochrome P450 2C9 (AID 883; active = well fitted curve in the direction sought with a large enough effect; an effect the other way counts as inactive or inconclusive; also: potency is read from the fitted curve at half-maximal effect; nearly all actives have a fitted effect of over 60% in size); conditions: recombinant CYP2C9, luciferin-H luminescence, 60 min; series mostly up to 57.1 µM
Cytochrome P450 2C9 (Homo sapiens), sequence (P11712 whole entry, looked up): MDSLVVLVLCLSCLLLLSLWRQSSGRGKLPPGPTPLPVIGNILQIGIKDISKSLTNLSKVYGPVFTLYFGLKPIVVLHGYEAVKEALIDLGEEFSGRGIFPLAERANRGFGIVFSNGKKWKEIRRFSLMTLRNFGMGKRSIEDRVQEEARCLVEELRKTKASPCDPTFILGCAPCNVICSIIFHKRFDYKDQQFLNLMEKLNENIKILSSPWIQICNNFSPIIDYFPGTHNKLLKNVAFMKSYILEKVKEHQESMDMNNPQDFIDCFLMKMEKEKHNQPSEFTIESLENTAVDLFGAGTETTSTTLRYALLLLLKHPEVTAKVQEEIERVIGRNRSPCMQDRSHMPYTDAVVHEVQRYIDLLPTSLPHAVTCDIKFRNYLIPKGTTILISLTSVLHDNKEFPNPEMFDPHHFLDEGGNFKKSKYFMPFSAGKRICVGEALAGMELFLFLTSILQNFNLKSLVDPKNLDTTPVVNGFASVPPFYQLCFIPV
Outline: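 A luminogenic readout tracked human CYP2C9 (10nM) converting deoxyluciferin (100uM, at KM) in 25mM KPO4 during 60 min at 37C with regenerated NADPH. Values normalized to 57uM sulphaphenazole as complete inhibition.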

[13] = biological target: Cytochrome P450 3A4 (Homo sapiens) (UniProt P08684); experiment: qHTS Assay for Inhibitors and Substrates of Cytochrome P450 3A4 (AID 884; active = well fitted curve in the direction sought with a large enough effect; an effect the other way counts as inactive or inconclusive; also: potency is read from the fitted curve at half-maximal effect; nearly all actives have a fitted effect of over 50% in size); conditions: recombinant CYP3A4, Luciferin-PPXE luminescence; series mostly up to 57.1 µM
Cytochrome P450 3A4 (Homo sapiens), sequence (P08684 whole entry, looked up): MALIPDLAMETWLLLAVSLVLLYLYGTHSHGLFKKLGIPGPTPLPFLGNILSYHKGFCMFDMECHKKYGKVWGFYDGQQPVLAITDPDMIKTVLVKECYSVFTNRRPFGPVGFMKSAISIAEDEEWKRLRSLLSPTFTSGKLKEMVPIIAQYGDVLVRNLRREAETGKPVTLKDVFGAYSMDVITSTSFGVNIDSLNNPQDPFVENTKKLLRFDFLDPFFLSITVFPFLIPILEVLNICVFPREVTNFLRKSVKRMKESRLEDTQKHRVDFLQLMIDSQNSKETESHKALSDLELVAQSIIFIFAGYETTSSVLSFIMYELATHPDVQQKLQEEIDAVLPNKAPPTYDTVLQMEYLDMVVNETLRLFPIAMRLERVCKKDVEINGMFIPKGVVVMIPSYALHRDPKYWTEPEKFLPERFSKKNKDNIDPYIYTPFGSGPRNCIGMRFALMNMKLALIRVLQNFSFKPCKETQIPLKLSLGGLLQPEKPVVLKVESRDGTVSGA
Outline: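 20 nM human CYP3A4 with 25 uM Luciferin-PPXE (at KM) in 200 mM KPO4, preincubated 10 min with compound; NADPH regeneration started a 60 min RT reaction. Luciferin detected by luminescence, normalized to 57 uM ketoconazole as full inhibition.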

[14] = biological target: Cytochrome P450 3A4 (Homo sapiens) (UniProt P08684); experiment: qHTS Assay for Activators of Cytochrome P450 3A4 (AID 885; active = well fitted curve in the direction sought with a large enough effect; an effect the other way counts as inactive or inconclusive; also: nearly all actives have a fitted effect of over 65% in size); conditions: recombinant CYP3A4, Luciferin-PPXE luminescence, 60 min; series mostly up to 57.1 µM
Outline: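 Human CYP3A4 (20 nM) with Luciferin-PPXE at 25 uM (its KM) in 200 mM KPO4; 10 min compound preincubation, then NADPH regeneration and 60 min reaction at RT. Luciferin read by luminescence; normalized to 57 uM ketoconazole full inhibition.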

[15] = biological target: Cytochrome P450 2C19 (Homo sapiens) (UniProt P33261); experiment: qHTS Assay for Inhibitors and Substrates of Cytochrome P450 2C19 (AID 899; active = well fitted curve in the direction sought with a large enough effect; an effect the other way counts as inactive or inconclusive; also: % is scaled to controls: 0 for no effect and ±100 for the full control effect; nearly all actives have a fitted effect of over 60% in size); conditions: recombinant CYP2C19, luciferin-H EGE luminescence; series mostly up to 11.4 µM
Cytochrome P450 2C19 (Homo sapiens), sequence (P33261 whole entry, looked up): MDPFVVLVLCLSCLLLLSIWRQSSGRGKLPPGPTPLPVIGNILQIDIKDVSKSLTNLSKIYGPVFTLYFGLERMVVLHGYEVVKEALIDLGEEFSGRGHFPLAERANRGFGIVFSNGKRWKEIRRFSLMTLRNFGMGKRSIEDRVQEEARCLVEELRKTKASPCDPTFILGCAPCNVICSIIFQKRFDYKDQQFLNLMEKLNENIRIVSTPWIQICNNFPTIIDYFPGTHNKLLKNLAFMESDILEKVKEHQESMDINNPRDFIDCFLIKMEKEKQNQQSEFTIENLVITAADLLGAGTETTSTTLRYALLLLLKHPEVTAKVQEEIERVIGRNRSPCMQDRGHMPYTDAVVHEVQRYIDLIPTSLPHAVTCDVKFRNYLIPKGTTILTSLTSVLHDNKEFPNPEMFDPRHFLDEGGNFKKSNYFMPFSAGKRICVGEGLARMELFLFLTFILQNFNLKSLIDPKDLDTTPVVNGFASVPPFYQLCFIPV
Outline: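 NADPH-dependent conversion of Luciferin-H EGE (10uM, at KM) by 5nM enzyme in 50mM KPO4, 60 min at 37C following 10 min compound preincubation. Stopped with luciferin detection buffer; luminescence read after 20 min.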

NC(CCl)=N[C@H]1CN2CCC1CC2
inactive: Potency [1] > 11.4 µM | activity change, negative = inhibition [2] 5.68% | Potency [3] | activity, negative = inhibition [4] 13.9% | Potency [5] > 46 µM | activity change, negative = inhibition [6] 1.59% [at 11.4 µM] | outcome [7]

NCCP(=O)(O)O
inactive: Potency [1] > 11.4 µM | activity change, negative = inhibition [2] 3.81% | Potency [3] | activity change, negative = inhibition [8] 9.11% | activity, negative = inhibition [4] 10.6% | Potency [5] > 46 µM | activity change, negative = inhibition [6] 3.4% [at 11.4 µM] | outcome [7] | activation [9] 0.635%

Cn1c(=O)c2[nH]cnc2n(C)c1=O.[CH2-][C@H](Cc1cccc2cc(C(=O)O)c(=O)oc12)OC.[Hg].[OH-]
active: Potency [1] 4.43 µM
inactive: activity change, negative = inhibition [2] -5.03% | Potency [3] | activity change, negative = inhibition [8] 6.5% | activity, negative = inhibition [4] 14% | activity change, negative = inhibition [6] -0.539% [at 11.4 µM] | outcome [7]

CN1CCN(c2ccc([N+](=O)[O-])c3[nH]o[n+](=O)c23)CC1
inactive: Potency [1] > 11.4 µM | activity change, negative = inhibition [2] -7.81% | activity, negative = inhibition [4] 11.3% | Potency [5] > 46 µM | Potency [10] > 9.22 µM | activity change, negative = inhibition [6] -3.28% [at 11.4 µM] | outcome [7]
active: Potency [3] 0.398 µM

N[C@@H](CP(=O)(O)O)C(=O)O
inactive: Potency [1] > 11.4 µM | activity change, negative = inhibition [2] 0.329% | Potency [3] | activity change, negative = inhibition [8] 2.91% | activity, negative = inhibition [4] 2.68% | activity change, negative = inhibition [6] 5.7% [at 11.4 µM] | outcome [7]

O=C(O)CN1C(=O)CN=C(c2ccccn2)c2cc(Cl)ccc21
inactive: Potency [1] > 11.4 µM | activity change, negative = inhibition [2] 0.0967% | activity change, negative = inhibition [8] -1.6% | activity, negative = inhibition [4] 6.14% | Potency [10] > 9.22 µM | activity change, negative = inhibition [6] 3.65% [at 11.4 µM] | outcome [7]
active: Potency [3] 1.26 µM

C=C(C)c1ccccc1 (tested in a mixture with another compound)
inactive: Potency [1] > 11.4 µM | activity change, negative = inhibition [2] -1.01% | activity change, negative = inhibition [3] -19.6% [at 2.29 µM] | activity, negative = inhibition [4] -6.96% | activity change, negative = inhibition [6] -9.26% [at 11.4 µM] | outcome [7]

Nc1nc(N)c(Cn2ccnc2)c(=O)[nH]1
inactive: Potency [1] > 11.4 µM | activity change, negative = inhibition [2] -1.23% | Potency [3] | activity change, negative = inhibition [8] 17.6% | activity, negative = inhibition [4] 7.55% | Potency [10] > 9.22 µM | activity change, negative = inhibition [6] 2.41% [at 11.4 µM] | outcome [7]

CO[C@@H]([CH2][Hg])CN1C(=O)c2ccccc2S1(=O)=O.Cn1c(=O)c2nc[nH]c2n(C)c1=O
inactive: activity change, negative = inhibition [2] 12.7% | activity change, negative = inhibition [3] -22% [at 2.29 µM] | activity change, negative = inhibition [8] -3.51% | activity, negative = inhibition [4] 6.13% | activity change, negative = inhibition [6] -0.0716% [at 11.4 µM] | outcome [7] | Potency [11]
active: Potency [1] 1.86 µM

C[C@@H](Cc1ccc(Cl)cc1Cl)NO
inactive: Potency [1] > 11.4 µM | activity change, negative = inhibition [2] 3.86% | activity change, negative = inhibition [8] -11.6% | activity, negative = inhibition [4] -0.402% | Potency [5] > 46 µM | Potency [10] > 9.22 µM | activity change, negative = inhibition [6] 2.58% [at 11.4 µM] | outcome [7]

O=C(O)C(O)(c1ccc(-c2ccccc2)cc1)c1ccc(-c2ccccc2)cc1
inactive: Potency [1] > 11.4 µM | activity change, negative = inhibition [2] -25.7% | Potency [3] | activity, negative = inhibition [4] -5.5% | Potency [10] > 9.22 µM | outcome [7]
active: Potency [12] 3.16 µM

COC(=O)[C@H]1C(=O)[C@H](C(=O)OC)[C@@H]2CC[C@H]1N2C
inactive: Potency [1] > 11.4 µM | activity change, negative = inhibition [2] 12.9% | activity change, negative = inhibition [8] 11.3% | activity, negative = inhibition [4] 7.99% | Potency [10] > 9.22 µM | activity change, negative = inhibition [6] 4.63% [at 11.4 µM] | outcome [7]
active: Potency [3] 0.794 µM

CC(=O)O/C(=C1/C[C@H]2[C@@H]3CC=C4C[C@@H](OC(C)=O)CC[C@]4(C)[C@@H]3CC[C@]2(C)C1=O)C(F)(F)F
inactive: Potency [1] > 11.4 µM | activity change, negative = inhibition [2] -23.8% | activity, negative = inhibition [4] -16.9% | Potency [5] > 46 µM | Potency [10] > 9.22 µM | activity change, negative = inhibition [6] -0.565% [at 11.4 µM] | outcome [7]
active: Potency [3] 5.01 µM

Nc1ccc(S(=O)(=O)c2ccc(NCN3C(=O)NC(=O)C(=O)C3=O)cc2)cc1
active: Potency [13] 2 µM
inactive: Potency [1] > 11.4 µM | activity change, negative = inhibition [2] -11.3% | Potency [3] | activity, negative = inhibition [4] -4.49% | Potency [5] > 46 µM | Potency [10] > 9.22 µM | activity change, negative = inhibition [6] 1.4% [at 11.4 µM] | outcome [7] | activity change, positive = activation [14] -78% [at 11.4 µM] | Potency [15]

O=C(O)C[C@H]1OCC=C2CN3CC[C@]45c6ccccc6N[C@@H]4[C@H]1[C@H]2C[C@H]35
inactive: Potency [1] > 11.4 µM | activity change, negative = inhibition [2] 0.952% | activity change, negative = inhibition [8] -1.05% | activity, negative = inhibition [4] -4.29% | Potency [5] > 46 µM | Potency [10] > 9.22 µM | activity change, negative = inhibition [6] 8.39% [at 11.4 µM] | outcome [7]

O=C(CCN1CC2CCC(CC2)C1)c1cccs1
active: Potency [3] 5.01 µM | Potency [11] 2 µM
inactive: Potency [1] > 11.4 µM | activity change, negative = inhibition [2] 17.2% | activity, negative = inhibition [4] 1.61% | Potency [5] > 46 µM | Potency [10] > 9.22 µM | activity change, negative = inhibition [6] 0.402% [at 11.4 µM] | outcome [7]
